Measured values published in PubChem BioAssay (NCI).
This is part of a sample that, as a whole, favours compounds with a hit. Of some 83,000 tested, about 20% had one in any assay.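 Method: cells in 96-well plates; compound added at one concentration; 48 h incubation; percent growth measured; values under 10 scored active.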 The source made the active and inactive calls.

Columns and labels:
Assay in all cases: NCI-60 one-dose screen, 48 h (100 = growth as untreated, 0 = no growth, -100 = all killed)
Details in all cases: 10 µM unless noted
SK-MEL-2 melanoma = test system: SK-MEL-2 melanoma
EKVX NSCLC = test system: EKVX NSCLC
SN12C renal = test system: SN12C renal
UO-31 renal = test system: UO-31 renal
TK-10 renal = test system: TK-10 renal
ACHN renal = test system: ACHN renal
A498 renal = test system: A498 renal
CCRF-CEM leukemia = test system: CCRF-CEM leukemia
MOLT-4 leukemia = test system: MOLT-4 leukemia
CAKI-1 renal = test system: CAKI-1 renal

Measured: growth

COc1cc2c(cc1OC)C(Sc1ccc(SC)cc1)c1c(nc(N)c(C#N)c1N)O2 (stereo not given)
active: SK-MEL-2 melanoma -63.7% | EKVX NSCLC -45.6% | SN12C renal -88% | UO-31 renal -99.7% | TK-10 renal -95.7% | ACHN renal -86.4% | A498 renal -6.98% | CCRF-CEM leukemia -32.7% | MOLT-4 leukemia -26.3%

COc1ccc(SC2c3cc(OC)c(OC)cc3Oc3nc(N)c(C#N)c(N)c32)cc1 (stereo not given)
active: SK-MEL-2 melanoma -26.3% | EKVX NSCLC -51.7% | SN12C renal -90.6% | UO-31 renal -100% | TK-10 renal -49.6% | ACHN renal -95.6% | A498 renal -13.8% | CCRF-CEM leukemia -37.2% | MOLT-4 leukemia -26.8%

Cc1cc(N2CCN(C)CC2)nc(NC2CCCC(Nc3ccnc4cc(Cl)ccc34)C2)n1 (stereo not given)
inactive: EKVX NSCLC 34.4% | A498 renal 54.5%
active: SK-MEL-2 melanoma -66.7% | SN12C renal -21% | UO-31 renal -100% | TK-10 renal -75.8% | ACHN renal -88.6% | CCRF-CEM leukemia -26% | MOLT-4 leukemia 1.05%

NC(CSC(c1ccccc1)(c1ccccc1)c1ccc(Cl)cc1)C(=O)O (stereo not given)
inactive: EKVX NSCLC 27.1% | SN12C renal 27.5% | UO-31 renal 65% | TK-10 renal 64.8% | ACHN renal 53% | A498 renal 26.7%
active: SK-MEL-2 melanoma -9.63% | CCRF-CEM leukemia 3.48% | MOLT-4 leukemia 6.35%

Clc1ccc2c(NCCCCNc3nc(N4CCOCC4)nc4ccccc34)ccnc2c1
inactive: SK-MEL-2 melanoma 103% | EKVX NSCLC 45.2% | A498 renal 90.4% | MOLT-4 leukemia 17.6%
active: SN12C renal -8.57% | UO-31 renal -89.7% | TK-10 renal -63.1% | ACHN renal -67.5% | CCRF-CEM leukemia -21.7%

COc1ccc(-c2cc(C(=O)N=Nc3c(O)[nH]c4ccc(Br)cc34)no2)cc1
inactive: SK-MEL-2 melanoma 97.6% | EKVX NSCLC 94.4% | SN12C renal 93.6% | UO-31 renal 77.6% | TK-10 renal 124% | CAKI-1 renal 84.1% | A498 renal 99.6% | CCRF-CEM leukemia 102% | MOLT-4 leukemia 101%

Oc1cccc(-c2nc(N3CCOCC3)c3c4c(sc3n2)CCCC4)c1
inactive: SK-MEL-2 melanoma 71.3% | EKVX NSCLC 34.4% | SN12C renal 38.8% | UO-31 renal 13.1% | TK-10 renal 70.6% | CAKI-1 renal 69.8% | A498 renal 114% | CCRF-CEM leukemia 60.5% | MOLT-4 leukemia 24%

Nc1n[nH]c2ccc([C@@H]3Nc4ccc5cn[nH]c5c4[C@H]4C5CCC(C5)[C@@H]34)cc12 (stereo not given in full)
inactive: SK-MEL-2 melanoma 55.5% | EKVX NSCLC 48.7% | SN12C renal 43.9% | UO-31 renal 38.9% | TK-10 renal 74.3% | ACHN renal 39.2% | CCRF-CEM leukemia 15.6% | MOLT-4 leukemia 20.8%

O=C1C=C(OCC=C(Cl)Cl)C(=O)c2ccccc21
inactive: SK-MEL-2 melanoma 69.8% | EKVX NSCLC 93.3% | SN12C renal 84.5% | UO-31 renal 59% | TK-10 renal 122% | CAKI-1 renal 93.4% | A498 renal 97.7% | CCRF-CEM leukemia 28.7% | MOLT-4 leukemia 71%

CSc1ccc(SC2c3ccc(C)cc3Oc3nc(N)c(C#N)c(N)c32)cc1 (stereo not given)
active: SK-MEL-2 melanoma -58.9% | EKVX NSCLC -48.6% | SN12C renal -98% | UO-31 renal -99.2% | TK-10 renal -97% | ACHN renal -96.6% | A498 renal 4.22% | CCRF-CEM leukemia -37% | MOLT-4 leukemia -17.9%

OC(COc1cccc2ccccc12)CN1CCN(c2ccccc2Cl)CC1 (stereo not given)
inactive: SK-MEL-2 melanoma 44.6% | EKVX NSCLC 102% | SN12C renal 105% | UO-31 renal 85.1% | TK-10 renal 100% | ACHN renal 102% | A498 renal 90% | MOLT-4 leukemia 107%

CCCCn1c(-c2ccc(C(=O)O/N=C(\N)c3ccc4ccccc4c3)cc2)nc(-c2ccccc2)c1-c1ccccc1
active: UO-31 renal -24.1% | ACHN renal -72.7%
inactive: SK-MEL-2 melanoma 96.4% | EKVX NSCLC 75.7% | SN12C renal 63.5% | TK-10 renal 86.2% | CCRF-CEM leukemia 40.8% | MOLT-4 leukemia 62.8%

COc1ccc(C(=O)COc2ccc(/C=C3\Oc4ccc(OC)cc4C3=O)cc2)cc1
inactive: SK-MEL-2 melanoma 86.4% | EKVX NSCLC 99.4% | SN12C renal 101% | TK-10 renal 119% | ACHN renal 105% | CAKI-1 renal 98.3% | A498 renal 98.9% | CCRF-CEM leukemia 72.6% | MOLT-4 leukemia 83.6%

COc1nc2c(c(=O)n1C)CN(Cc1ccccc1)C=N2
inactive: SK-MEL-2 melanoma 106% | EKVX NSCLC 111% | SN12C renal 116% | UO-31 renal 77.3% | ACHN renal 106% | A498 renal 131% | CCRF-CEM leukemia 103% | MOLT-4 leukemia 105%

CC[C@@H]1O[C@H](O[C@@H](c2cnc[nH]2)[C@H](NC(=O)c2nc([C@H](CC(N)=O)NC[C@@H](N)C(N)=O)nc(N)c2C)C(=O)N[C@H](C)[C@H](O)[C@H](C)C(=O)N[C@@H](C(=O)NCCc2nc(-c3nc(C(=O)NCCCCN=C(N)N)cs3)cs2)[C@@H](C)O)[C@H](O[C@@H]2O[C@H](CO)[C@H](O)[C@H](OC(N)=O)[C@@H]2O)[C@H](C)[C@@H]1C
inactive: SK-MEL-2 melanoma 101% | EKVX NSCLC 91.8% | SN12C renal 21.9% | UO-31 renal 23.2% | TK-10 renal 71.9% | A498 renal 78.2% | CCRF-CEM leukemia 80.5% | MOLT-4 leukemia 46.8%

COc1cccc(/C=C2\Oc3cc(OCCN4CCCC4)ccc3C2=O)c1
inactive: SK-MEL-2 melanoma 102% | EKVX NSCLC 89.3% | SN12C renal 97.3% | UO-31 renal 80.8% | TK-10 renal 89.3% | CAKI-1 renal 98.5% | CCRF-CEM leukemia 71.6% | MOLT-4 leukemia 88.9%

CC(C)(C)N1CCC1CN (stereo not given)
inactive: SK-MEL-2 melanoma 72.1% | EKVX NSCLC 90.1% | SN12C renal 111% | UO-31 renal 91.1% | TK-10 renal 106% | ACHN renal 114% | A498 renal 88.5% | MOLT-4 leukemia 128%

Cn1c(NCCc2ccc(O)c(O)c2)nc2c1c(=O)n(Cc1ccc(Br)cc1)c(=O)n2C
inactive: SK-MEL-2 melanoma 89.8% | EKVX NSCLC 79.9% | SN12C renal 72.7% | TK-10 renal 68.8% | ACHN renal 32.9% | CAKI-1 renal 74.7% | A498 renal 106% | CCRF-CEM leukemia 23% | MOLT-4 leukemia 29.3%
